# Data published in paper PMC7862700, “An all-to-all approach to the identification of sequence-specific readers for epigenetic DNA modifications on cytosine”.
# Tests used:
# Assay in all cases: DAPPL (digital affinity profiling via proximity ligation, sequencing); 10 mM Tris-HCl pH 7.5, 50 mM NaCl, 1 mM DTT, 4% glycerol, room temperature, 30 min; GST-TFs on glutathione beads, 16-mer random dsDNA library, 0.1% formaldehyde crosslink after washing; high values mean tight binding
# FLI1 = biological target: T1, FLI1 (Homo sapiens, UniProt Q01543 1-452); conditions: protein: recombinant; tags: N-terminal GST; dsDNA, one strand shown
# T1 sequence: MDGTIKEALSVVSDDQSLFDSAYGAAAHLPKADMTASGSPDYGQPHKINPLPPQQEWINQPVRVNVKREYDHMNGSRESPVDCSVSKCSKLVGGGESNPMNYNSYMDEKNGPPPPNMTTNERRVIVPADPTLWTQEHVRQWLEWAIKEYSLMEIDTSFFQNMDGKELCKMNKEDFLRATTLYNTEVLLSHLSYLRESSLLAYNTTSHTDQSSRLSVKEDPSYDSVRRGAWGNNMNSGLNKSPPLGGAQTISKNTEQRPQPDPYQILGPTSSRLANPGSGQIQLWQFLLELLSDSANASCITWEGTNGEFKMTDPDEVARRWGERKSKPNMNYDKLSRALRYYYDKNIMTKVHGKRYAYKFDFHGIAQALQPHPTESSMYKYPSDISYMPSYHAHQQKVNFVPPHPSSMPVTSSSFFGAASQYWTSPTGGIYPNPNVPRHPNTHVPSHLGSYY
# In short: (§1)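 A tag-only sample was pooled with DNA-barcoded human transcription factors that had been expressed in yeast as GST fusions and captured on glutathione beads. The pools were incubated for 30 min at room temperature with 200 nmole of a random double-stranded 16-mer DNA library in Tris/NaCl/DTT/glycerol buffer, then washed, crosslinked with 0.1% formaldehyde, proximity-ligated (BsaI/T4 ligase, 1 h, 37 °C), PCR-amplified and sequenced on an Illumina NextSeq500. Binding signal is each hexamer's read frequency for a factor divided by its frequency for the tag-only sample.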
# ELK1 = biological target: T2, ELK1 (Homo sapiens, UniProt P19419 1-428); conditions: protein: recombinant; tags: N-terminal GST; dsDNA, one strand shown
# T2 sequence: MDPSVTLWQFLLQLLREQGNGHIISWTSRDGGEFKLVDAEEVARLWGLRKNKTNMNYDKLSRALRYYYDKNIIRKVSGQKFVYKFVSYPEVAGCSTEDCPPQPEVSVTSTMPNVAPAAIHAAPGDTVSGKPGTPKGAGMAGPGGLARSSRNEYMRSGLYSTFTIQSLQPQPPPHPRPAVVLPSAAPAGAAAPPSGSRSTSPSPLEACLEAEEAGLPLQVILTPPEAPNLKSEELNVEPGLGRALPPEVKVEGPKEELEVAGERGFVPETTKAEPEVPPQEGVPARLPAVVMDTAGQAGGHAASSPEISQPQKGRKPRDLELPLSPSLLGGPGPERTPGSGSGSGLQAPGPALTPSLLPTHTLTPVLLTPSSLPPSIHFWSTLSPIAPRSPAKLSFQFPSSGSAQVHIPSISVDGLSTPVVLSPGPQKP
# In short: as §1
# GABPA = biological target: T3, GABPA (Homo sapiens, UniProt Q06546 1-454); conditions: protein: recombinant; tags: N-terminal GST; dsDNA, one strand shown
# T3 sequence: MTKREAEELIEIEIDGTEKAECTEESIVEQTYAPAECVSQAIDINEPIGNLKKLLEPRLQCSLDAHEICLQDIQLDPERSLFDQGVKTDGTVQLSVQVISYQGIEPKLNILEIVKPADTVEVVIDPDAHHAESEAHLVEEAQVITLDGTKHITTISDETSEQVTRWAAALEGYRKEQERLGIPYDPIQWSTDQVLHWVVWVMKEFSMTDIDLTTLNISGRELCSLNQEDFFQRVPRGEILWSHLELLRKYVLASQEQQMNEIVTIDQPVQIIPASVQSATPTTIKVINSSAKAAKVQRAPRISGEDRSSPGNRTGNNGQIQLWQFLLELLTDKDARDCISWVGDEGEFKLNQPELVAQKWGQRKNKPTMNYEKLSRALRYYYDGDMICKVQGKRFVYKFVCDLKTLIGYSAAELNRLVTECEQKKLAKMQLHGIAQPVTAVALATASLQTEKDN
# In short: as §1
# ERG = biological target: T4, ERG (Homo sapiens, UniProt P11308 1-479); conditions: protein: recombinant; tags: N-terminal GST; dsDNA, one strand shown
# T4 sequence: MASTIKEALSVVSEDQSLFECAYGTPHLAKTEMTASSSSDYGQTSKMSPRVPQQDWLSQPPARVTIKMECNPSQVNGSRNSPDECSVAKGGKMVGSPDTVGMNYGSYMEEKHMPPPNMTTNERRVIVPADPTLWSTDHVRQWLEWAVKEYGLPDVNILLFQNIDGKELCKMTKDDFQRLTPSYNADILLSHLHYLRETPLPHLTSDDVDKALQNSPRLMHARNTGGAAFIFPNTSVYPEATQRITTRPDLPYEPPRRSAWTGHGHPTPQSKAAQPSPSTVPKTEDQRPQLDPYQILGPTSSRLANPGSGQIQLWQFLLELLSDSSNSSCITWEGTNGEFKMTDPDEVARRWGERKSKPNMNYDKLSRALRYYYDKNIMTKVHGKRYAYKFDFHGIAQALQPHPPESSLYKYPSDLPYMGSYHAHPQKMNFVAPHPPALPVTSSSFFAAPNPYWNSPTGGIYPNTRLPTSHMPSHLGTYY
# In short: as §1
# ELF1 = ELF1 (Homo sapiens, UniProt P32519 1-619); conditions: protein: recombinant; tags: N-terminal GST; dsDNA, one strand shown
# In short: as §1
# EHF = biological target: T5, EHF (Homo sapiens, UniProt Q9NZC4 1-300); conditions: protein: recombinant; tags: N-terminal GST; dsDNA, one strand shown
# T5 sequence: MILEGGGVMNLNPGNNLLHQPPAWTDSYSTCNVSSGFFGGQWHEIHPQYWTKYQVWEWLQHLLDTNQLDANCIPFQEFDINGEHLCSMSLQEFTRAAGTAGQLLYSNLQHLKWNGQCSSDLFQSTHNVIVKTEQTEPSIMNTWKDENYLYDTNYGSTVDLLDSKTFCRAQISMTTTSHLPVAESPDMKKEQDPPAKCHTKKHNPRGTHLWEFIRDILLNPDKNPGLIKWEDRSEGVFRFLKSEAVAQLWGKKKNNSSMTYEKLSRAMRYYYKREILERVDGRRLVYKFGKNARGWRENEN
# In short: as §1
# SPI1 = SPI1 (Homo sapiens, UniProt P17947 1-270); conditions: protein: recombinant; tags: N-terminal GST; dsDNA, one strand shown
# In short: as §1
# SPIB = SPIB (Homo sapiens, UniProt Q01892 1-262); conditions: protein: recombinant; tags: N-terminal GST; dsDNA, one strand shown
# In short: as §1
# ELK3 = biological target: T6, ELK3 (Homo sapiens, UniProt P41970 1-407); conditions: protein: recombinant; tags: N-terminal GST; dsDNA, one strand shown
# T6 sequence: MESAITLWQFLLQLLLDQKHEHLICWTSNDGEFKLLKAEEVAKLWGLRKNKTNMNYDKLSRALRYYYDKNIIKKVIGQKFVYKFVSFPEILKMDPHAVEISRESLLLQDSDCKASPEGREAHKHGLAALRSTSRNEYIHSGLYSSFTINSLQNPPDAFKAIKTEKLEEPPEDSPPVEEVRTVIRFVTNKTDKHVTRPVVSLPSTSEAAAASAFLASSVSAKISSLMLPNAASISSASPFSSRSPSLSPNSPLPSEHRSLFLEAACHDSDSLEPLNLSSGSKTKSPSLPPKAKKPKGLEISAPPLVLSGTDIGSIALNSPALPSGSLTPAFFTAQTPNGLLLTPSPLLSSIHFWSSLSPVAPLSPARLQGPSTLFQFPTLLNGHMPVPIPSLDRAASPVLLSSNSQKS
# In short: as §1
# FEV = biological target: T7, FEV (Homo sapiens, UniProt Q99581 1-238); conditions: protein: recombinant; tags: N-terminal GST; dsDNA, one strand shown
# T7 sequence: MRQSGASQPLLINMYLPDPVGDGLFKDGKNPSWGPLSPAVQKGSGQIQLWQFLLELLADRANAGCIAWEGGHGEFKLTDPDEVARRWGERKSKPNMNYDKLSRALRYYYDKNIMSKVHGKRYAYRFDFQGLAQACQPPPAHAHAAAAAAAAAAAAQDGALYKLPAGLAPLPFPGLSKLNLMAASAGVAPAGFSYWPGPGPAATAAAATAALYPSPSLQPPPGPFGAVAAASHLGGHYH
# In short: as §1
# ETV5 = ETV5 (Homo sapiens, UniProt P41161 1-510); conditions: protein: recombinant; tags: N-terminal GST; dsDNA, one strand shown
# In short: as §1
# HSF1 = HSF1 (Homo sapiens, UniProt Q00613 1-529); conditions: protein: recombinant; tags: N-terminal GST; chain copies: 3; dsDNA, one strand shown
# In short: as §1
# SPIC = biological target: T8, SPIC (Homo sapiens, UniProt Q8N5J4 1-248); conditions: protein: recombinant; tags: N-terminal GST; dsDNA, one strand shown
# T8 sequence: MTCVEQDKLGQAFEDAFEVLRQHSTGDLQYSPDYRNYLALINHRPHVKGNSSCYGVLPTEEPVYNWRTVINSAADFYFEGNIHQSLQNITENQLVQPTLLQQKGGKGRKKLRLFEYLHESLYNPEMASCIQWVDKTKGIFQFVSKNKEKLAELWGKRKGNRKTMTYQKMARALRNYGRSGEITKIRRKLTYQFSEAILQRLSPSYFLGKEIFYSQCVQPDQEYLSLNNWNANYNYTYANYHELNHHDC
# In short: as §1
# ELF4 = ELF4 (Homo sapiens, UniProt Q99607 1-663); conditions: protein: recombinant; tags: N-terminal GST; dsDNA, one strand shown
# In short: as §1
# ELK4 = biological target: T9, ELK4 (Homo sapiens, UniProt P28324-2 1-405); conditions: protein: recombinant; tags: N-terminal GST; dsDNA, one strand shown
# T9 sequence: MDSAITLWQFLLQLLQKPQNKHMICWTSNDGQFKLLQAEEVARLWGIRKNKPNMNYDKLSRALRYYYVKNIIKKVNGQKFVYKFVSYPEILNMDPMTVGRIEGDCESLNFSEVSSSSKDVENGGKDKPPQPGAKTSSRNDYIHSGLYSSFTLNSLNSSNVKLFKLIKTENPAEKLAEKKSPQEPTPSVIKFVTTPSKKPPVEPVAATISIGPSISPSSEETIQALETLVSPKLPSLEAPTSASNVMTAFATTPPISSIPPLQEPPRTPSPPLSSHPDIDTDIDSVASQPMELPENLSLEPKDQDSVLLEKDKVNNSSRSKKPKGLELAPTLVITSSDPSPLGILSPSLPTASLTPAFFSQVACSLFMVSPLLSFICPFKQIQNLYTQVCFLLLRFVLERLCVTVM
# In short: as §1
# ETV2 = biological target: T10, ETV2 (Homo sapiens, UniProt O00321 1-342); conditions: protein: recombinant; tags: N-terminal GST; dsDNA, one strand shown
# T10 sequence: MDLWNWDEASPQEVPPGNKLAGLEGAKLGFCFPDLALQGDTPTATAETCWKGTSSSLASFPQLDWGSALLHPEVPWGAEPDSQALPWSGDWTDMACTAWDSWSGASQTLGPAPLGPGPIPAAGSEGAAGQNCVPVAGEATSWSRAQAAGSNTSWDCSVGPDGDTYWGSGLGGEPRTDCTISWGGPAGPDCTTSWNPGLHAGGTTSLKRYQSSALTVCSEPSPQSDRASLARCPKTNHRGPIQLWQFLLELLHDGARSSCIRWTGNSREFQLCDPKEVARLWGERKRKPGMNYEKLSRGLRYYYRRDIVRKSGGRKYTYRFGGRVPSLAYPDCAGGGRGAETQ
# In short: as §1
# ELF3 = biological target: T11, ELF3 (Homo sapiens, UniProt P78545 1-371); conditions: protein: recombinant; tags: N-terminal GST; dsDNA, one strand shown
# T11 sequence: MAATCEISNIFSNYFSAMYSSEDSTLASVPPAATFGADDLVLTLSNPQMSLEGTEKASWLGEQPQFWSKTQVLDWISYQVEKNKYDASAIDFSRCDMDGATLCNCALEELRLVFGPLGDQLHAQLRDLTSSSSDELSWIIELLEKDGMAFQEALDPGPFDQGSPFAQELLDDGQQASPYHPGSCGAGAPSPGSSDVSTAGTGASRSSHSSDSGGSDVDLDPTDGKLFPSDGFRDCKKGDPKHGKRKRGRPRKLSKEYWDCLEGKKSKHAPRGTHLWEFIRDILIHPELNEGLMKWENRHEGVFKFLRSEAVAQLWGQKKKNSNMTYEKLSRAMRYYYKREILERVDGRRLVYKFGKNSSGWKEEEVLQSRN
# In short: as §1
# CRX = CRX (Homo sapiens, UniProt O43186 1-299); conditions: protein: recombinant; tags: N-terminal GST; dsDNA, one strand shown
# In short: as §1
# ETV1 = ETV1 (Homo sapiens, UniProt P50549 1-477); conditions: protein: recombinant; tags: N-terminal GST; dsDNA, one strand shown
# In short: as §1
# Chain of HSF1 (Q00613 whole entry): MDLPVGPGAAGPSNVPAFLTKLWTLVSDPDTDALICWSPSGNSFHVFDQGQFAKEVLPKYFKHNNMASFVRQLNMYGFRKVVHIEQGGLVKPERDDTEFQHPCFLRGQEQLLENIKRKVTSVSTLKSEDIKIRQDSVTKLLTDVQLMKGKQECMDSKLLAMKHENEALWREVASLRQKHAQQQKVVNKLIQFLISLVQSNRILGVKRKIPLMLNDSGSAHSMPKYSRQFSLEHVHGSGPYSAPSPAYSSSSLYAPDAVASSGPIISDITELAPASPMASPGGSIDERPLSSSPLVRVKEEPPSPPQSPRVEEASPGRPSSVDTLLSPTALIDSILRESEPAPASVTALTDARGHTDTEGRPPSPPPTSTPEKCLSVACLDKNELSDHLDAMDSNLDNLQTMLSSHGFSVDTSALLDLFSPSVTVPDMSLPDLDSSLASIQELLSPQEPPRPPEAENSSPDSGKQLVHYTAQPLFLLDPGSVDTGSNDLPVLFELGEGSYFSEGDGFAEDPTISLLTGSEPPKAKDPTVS
# Chain of SPIB (Q01892 whole entry): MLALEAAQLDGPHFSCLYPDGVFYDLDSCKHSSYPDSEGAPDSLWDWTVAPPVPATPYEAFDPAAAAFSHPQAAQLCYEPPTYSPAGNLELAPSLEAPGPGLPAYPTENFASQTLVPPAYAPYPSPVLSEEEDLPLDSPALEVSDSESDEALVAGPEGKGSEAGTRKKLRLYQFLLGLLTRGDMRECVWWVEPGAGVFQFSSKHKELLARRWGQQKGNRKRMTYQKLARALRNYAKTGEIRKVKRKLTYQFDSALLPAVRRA
# Chain of ELF1 (P32519 whole entry): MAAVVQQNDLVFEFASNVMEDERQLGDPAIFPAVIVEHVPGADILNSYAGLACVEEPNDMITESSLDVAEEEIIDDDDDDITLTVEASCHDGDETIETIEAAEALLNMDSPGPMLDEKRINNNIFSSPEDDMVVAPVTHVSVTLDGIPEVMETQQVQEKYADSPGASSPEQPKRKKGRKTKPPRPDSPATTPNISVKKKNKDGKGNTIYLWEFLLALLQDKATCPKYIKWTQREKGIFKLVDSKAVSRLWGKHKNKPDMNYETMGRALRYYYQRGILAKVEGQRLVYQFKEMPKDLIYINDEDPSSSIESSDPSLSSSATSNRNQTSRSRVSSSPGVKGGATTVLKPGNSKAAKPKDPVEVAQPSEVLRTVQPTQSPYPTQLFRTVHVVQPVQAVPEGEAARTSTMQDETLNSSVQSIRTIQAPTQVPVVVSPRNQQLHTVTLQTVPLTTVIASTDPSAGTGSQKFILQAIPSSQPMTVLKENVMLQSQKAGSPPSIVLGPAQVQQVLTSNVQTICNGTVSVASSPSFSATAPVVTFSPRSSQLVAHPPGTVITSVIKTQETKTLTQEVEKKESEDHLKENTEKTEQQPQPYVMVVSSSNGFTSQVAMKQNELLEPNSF
# Chain of ELF4 (Q99607 whole entry): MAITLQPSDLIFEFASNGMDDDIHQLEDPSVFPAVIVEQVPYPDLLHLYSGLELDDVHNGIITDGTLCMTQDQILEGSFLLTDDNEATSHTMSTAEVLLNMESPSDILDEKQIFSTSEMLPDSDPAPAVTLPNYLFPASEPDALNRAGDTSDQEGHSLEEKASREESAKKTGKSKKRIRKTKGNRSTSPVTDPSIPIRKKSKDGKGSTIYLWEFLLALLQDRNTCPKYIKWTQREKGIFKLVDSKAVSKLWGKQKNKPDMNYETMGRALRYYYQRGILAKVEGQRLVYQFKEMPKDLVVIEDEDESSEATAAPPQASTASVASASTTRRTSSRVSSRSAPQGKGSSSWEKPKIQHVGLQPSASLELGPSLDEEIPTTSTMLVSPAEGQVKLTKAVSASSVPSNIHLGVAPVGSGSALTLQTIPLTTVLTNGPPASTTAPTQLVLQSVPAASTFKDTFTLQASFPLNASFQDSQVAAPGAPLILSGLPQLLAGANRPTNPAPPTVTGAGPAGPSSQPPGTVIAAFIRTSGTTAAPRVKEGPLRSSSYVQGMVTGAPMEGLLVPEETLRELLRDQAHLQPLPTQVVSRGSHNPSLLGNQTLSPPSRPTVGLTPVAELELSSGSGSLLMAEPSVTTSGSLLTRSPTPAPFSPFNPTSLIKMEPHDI
# Chain of CRX (O43186 whole entry): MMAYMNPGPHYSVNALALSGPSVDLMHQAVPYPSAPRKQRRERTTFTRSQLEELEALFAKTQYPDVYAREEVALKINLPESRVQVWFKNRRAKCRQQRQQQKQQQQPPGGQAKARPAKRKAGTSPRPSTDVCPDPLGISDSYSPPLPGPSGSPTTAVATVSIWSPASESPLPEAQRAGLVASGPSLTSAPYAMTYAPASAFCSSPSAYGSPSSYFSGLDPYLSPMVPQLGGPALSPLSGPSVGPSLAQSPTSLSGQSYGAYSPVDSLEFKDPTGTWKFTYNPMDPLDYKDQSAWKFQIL
# Chain of ETV1 (P50549 whole entry): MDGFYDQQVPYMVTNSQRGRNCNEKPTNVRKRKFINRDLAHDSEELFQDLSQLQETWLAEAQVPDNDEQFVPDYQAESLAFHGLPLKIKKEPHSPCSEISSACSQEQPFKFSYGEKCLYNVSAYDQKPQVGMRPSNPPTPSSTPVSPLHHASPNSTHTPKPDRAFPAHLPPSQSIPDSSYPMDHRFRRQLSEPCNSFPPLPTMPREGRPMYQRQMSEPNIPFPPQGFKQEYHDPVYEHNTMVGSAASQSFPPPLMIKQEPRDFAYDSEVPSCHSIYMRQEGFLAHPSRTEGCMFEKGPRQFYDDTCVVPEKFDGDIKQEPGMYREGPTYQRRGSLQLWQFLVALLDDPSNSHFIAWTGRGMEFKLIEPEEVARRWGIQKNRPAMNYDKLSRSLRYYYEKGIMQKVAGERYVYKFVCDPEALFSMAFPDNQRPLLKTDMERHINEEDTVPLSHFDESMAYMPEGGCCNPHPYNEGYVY
# Chain of ETV5 (P41161 whole entry): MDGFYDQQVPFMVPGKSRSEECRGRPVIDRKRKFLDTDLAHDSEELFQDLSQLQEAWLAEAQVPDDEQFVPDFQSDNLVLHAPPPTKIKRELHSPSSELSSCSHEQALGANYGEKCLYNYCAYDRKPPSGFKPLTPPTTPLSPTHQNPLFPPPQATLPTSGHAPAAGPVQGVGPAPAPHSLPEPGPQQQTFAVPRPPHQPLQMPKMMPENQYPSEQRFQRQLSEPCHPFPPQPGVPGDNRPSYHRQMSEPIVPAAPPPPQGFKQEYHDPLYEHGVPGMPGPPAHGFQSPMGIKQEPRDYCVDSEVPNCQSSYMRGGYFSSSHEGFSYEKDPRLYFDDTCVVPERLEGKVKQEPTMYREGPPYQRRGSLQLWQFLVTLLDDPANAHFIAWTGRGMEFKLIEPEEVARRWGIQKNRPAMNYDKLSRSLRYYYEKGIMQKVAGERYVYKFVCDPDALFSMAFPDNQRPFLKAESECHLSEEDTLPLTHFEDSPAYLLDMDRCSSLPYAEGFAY
sequence,measurement,setting,value
TTCTAG,binding signal,FLI1,"1.27 fold enrichment (6-mer frequency, TF over GST control)"
same,binding signal,ELK1,"1.26 fold enrichment (6-mer frequency, TF over GST control)"
same,binding signal,GABPA,"1.38 fold enrichment (6-mer frequency, TF over GST control)"
same,binding signal,ERG,"1.33 fold enrichment (6-mer frequency, TF over GST control)"
same,binding signal,ELF1,"1.25 fold enrichment (6-mer frequency, TF over GST control)"
same,binding signal,EHF,"1.2 fold enrichment (6-mer frequency, TF over GST control)"
same,binding signal,SPI1,"1.2 fold enrichment (6-mer frequency, TF over GST control)"
same,binding signal,SPIB,"1.14 fold enrichment (6-mer frequency, TF over GST control)"
same,binding signal,ELK3,"1.3 fold enrichment (6-mer frequency, TF over GST control)"
same,binding signal,FEV,"1.15 fold enrichment (6-mer frequency, TF over GST control)"
same,binding signal,ETV5,"1.11 fold enrichment (6-mer frequency, TF over GST control)"
same,binding signal,HSF1,"7.56 fold enrichment (6-mer frequency, TF over GST control)"
same,binding signal,SPIC,"1.29 fold enrichment (6-mer frequency, TF over GST control)"
same,binding signal,ELF4,"1.22 fold enrichment (6-mer frequency, TF over GST control)"
same,binding signal,ELK4,"1.22 fold enrichment (6-mer frequency, TF over GST control)"
same,binding signal,ETV2,"1.18 fold enrichment (6-mer frequency, TF over GST control)"
same,binding signal,ELF3,"1.42 fold enrichment (6-mer frequency, TF over GST control)"
same,binding signal,CRX,"2.67 fold enrichment (6-mer frequency, TF over GST control)"
same,binding signal,ETV1,"1.2 fold enrichment (6-mer frequency, TF over GST control)"
